The values that follow come from PubChem BioAssay AID1209 (Sanford-Burnham Center for Chemical Genomics, 2008).

Out of some 190,000 compounds screened, about 810 (0.43%) were called active. The list comes from a sample in which actives are over-represented; it also holds similar structures and randomly drawn compounds. A number with no mark means an inactive call. Cut-off read from the data, not from the text of the source: active = inhibition above about 50%; inactive = the rest.

The assay deals with Mannose-6-phosphate isomerase (Homo sapiens) (UniProt P34949). Put plainly: inhibitors of human PMI, primary screen, biochemical, fluorescence intensity, coupled assay (AID 1209).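 Note: plate controls were DMSO vehicle for no effect and wells lacking substrate for full effect.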 The settings on record: purified PMI enzyme, at 20 µM, active compounds read high.
Chain of Mannose-6-phosphate isomerase (Homo sapiens) (P34949 whole entry, looked up): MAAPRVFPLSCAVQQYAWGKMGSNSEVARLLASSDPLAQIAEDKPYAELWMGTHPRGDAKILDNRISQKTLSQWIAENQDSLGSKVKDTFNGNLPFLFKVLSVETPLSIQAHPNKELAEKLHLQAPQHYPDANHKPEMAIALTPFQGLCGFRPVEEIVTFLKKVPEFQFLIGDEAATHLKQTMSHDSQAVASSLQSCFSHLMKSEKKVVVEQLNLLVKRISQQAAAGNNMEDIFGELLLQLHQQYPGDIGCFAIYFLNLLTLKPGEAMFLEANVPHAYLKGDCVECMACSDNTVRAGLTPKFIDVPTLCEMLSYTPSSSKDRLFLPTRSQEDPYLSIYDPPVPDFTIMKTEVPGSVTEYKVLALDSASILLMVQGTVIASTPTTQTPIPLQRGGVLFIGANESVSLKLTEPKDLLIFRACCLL
A word on the inhibition: it is the relative decrease from the control value, in per cent. With `CC(C)(Cl)C1Cc2cc3ccc(=O)oc3cc2O1` (stereo not drawn), the inhibition is 6.2%.

For `O=C1c2ccccc2C(=O)N1CCCCN(C(=O)c1cc2ccccc2oc1=O)c1ccc(F)cc1F`, the inhibition is 11.5%.

With `NC(=S)N/N=C/c1ccccc1`, the inhibition was 11.4%.

Consider `O=C(COc1cccc2cccnc12)Nc1ccccc1`, for which the inhibition is -7.8%.

On to `O=C(CC(SCCO)c1ccc(F)cc1)c1ccco1` (stereo not drawn), for which the inhibition was 4.8%.

Take `O=C(CCCCCC(=O)N(CCO)CCO)N(CCO)CCO`: the inhibition is -2.9%.

With `CCOC(=O)c1ccc(N=c2scc(C)n2CC)cc1`, the inhibition is -8.8%.

With `C=CCn1c(Cc2cccs2)nnc1SCC(=O)Nc1ccc(OC)c(OC)c1`, the inhibition is 5.9%.

On to `Cn1c(C(C#N)C(=O)Cc2cccc3ccccc23)nc2ccccc21` (stereo not drawn), for which the inhibition was -7.2%.

Consider `CN1CCc2cccc3c2[C@@H]1Cc1ccc(O)c(O)c1-3`, for which the inhibition is 64.3% (active).

Consider `CCCN1CCCc2cc(CN)ccc21`, for which the inhibition was 50.7% (active).

Consider `CC(C)CCNC(=O)Cc1ccc(Nc2nc(=S)[nH]c3ccccc23)cc1`, for which the inhibition was 51.6% (active).

In the case of `COc1ccc(N=c2oc3cc(O)ccc3cc2C(=O)Nc2ccccn2)cc1OC`, the inhibition was 14.8%.

For `O=C(CCN1CCN(c2ccccc2)CC1)N/N=C/c1ccc(O)c(O)c1O`, the inhibition is 57.4% (active).

For the molecule `Cc1c(N=c2scc(-c3ccccc3)n2C)c(=O)n(-c2ccccc2)n1C`, the inhibition is -16.2%.

With `O=C(CSc1n[nH]c(-c2ccncc2)n1)NC1CCS(=O)(=O)C1` (stereo not drawn), the inhibition was 77.1% (active).

Regarding `CCOCCCNC(=O)c1ccc(N2CCOCC2)c(NS(=O)(=O)c2ccc(OC)cc2)c1`, the inhibition was -1.6%.

In the case of `O=C(O)c1ccc(Nc2ncnc3c2cnn3Cc2ccccc2)cc1`, the inhibition was 7.1%.

Take `Brc1ccc(N=Cc2ccccn2)cc1`: the inhibition is -9.1%.

As for `O=C(CN1CCCc2ccccc21)NCc1ccccc1Cl`, the inhibition is -13.5%.

Regarding `COc1ccc(-n2cnc3cc([N+](=O)[O-])ccc32)cc1`, the inhibition was 5.5%.

Regarding `COc1ccc(C(NC(=O)/C=C\c2ccco2)c2ccc(OC)c(OC)c2)cc1` (stereo not drawn), the inhibition was 3.2%.

With `O=[N+]([O-])c1cc(S(=O)(=O)N2CCCC2)ccc1NCCc1ccccc1`, the inhibition is 4.4%.

Consider `CCCCN1C(=O)Cc2c1nc(N)c1c(N)nc(N(CCC)CCC)c(C#N)c21`, for which the inhibition was 21.8%.

For the molecule `CNC(=S)Nc1ccc(OC)c(OC)c1`, the inhibition is 7.4%.

`CCc1c(C)sc(NC(=O)CSc2nc3c(c(C(F)(F)F)n2)CCc2ccccc2-3)c1C#N`: the inhibition was 0.3%.

On to `Cc1ccccc1-c1cc(C(=O)Nc2sc(C)c(C)c2C(N)=O)c2ccccc2n1`, for which the inhibition is 19.7%.

Consider `C[C@@H]1O[C@@H](OC[C@H]2O[C@@H](Oc3c(-c4ccc(O)c(O)c4)oc4cc(O)cc(O)c4c3=O)[C@H](O)[C@@H](O)[C@@H]2O)[C@H](O)[C@H](O)[C@H]1O`, for which the inhibition is 50.3% (active).

Consider `CCc1ccc(/C=C/c2c[nH]c3ccccc23)[n+](CC)c1`, for which the inhibition was 51.8% (active).

For `Cn1c(=O)n(C)c2cc(S(=O)(=O)Nc3cc(Cl)ccc3O)ccc21`, the inhibition was 9.8%.

For `CC(=O)c1ccc(N(C(=O)c2ccco2)C(C(=O)NC2CCCC2)c2ccc(N3CCOCC3)cc2)cc1` (stereo not drawn), the inhibition was 6.3%.

On to `O=C(CCCc1nc2ccccc2s1)Nc1ccccc1`, for which the inhibition is -15.5%.

Regarding `Cc1cc(C)c(S(=O)(=O)/N=C2/C=C(SCC(=O)O)C(=O)c3ccccc32)cc1C`, the inhibition was -23.3%.

On to `O=C(CS(=O)(=O)c1ccc(Cl)cc1)NCCS(=O)(=O)c1ccc(Cl)cc1`, for which the inhibition was 59.5% (active).

With `O=C(NCCc1c[nH]c2ccccc12)C(=O)NCC1OCCCN1S(=O)(=O)c1cccs1` (stereo not drawn), the inhibition was 5.3%.

Take `O=C1CCC([N+](=O)[O-])C(c2ccccc2Cl)N1` (stereo not drawn): the inhibition is 2.8%.

On to `COc1cc2c(cc1/C=C/C(=O)O)OC(C)C2` (stereo not drawn), for which the inhibition was 9.4%.

As for `CCOC(=O)c1c(C)oc2c1c(C(c1ccccc1)N1CCOCC1)c(O)c1ccccc12` (stereo not drawn), the inhibition is 37%.

For `NC(=O)c1ccc(C(=O)c2ccc([N+](=O)[O-])cc2)cc1`, the inhibition was -7.1%.

As for `O=C(c1cnn(-c2ccccc2)c1)c1ccccc1O`, the inhibition is 19.7%.

In the case of `Cc1cc(C)nc(SCc2nnc(SCC(=O)Nc3cc(C(F)(F)F)ccc3Cl)o2)n1`, the inhibition is 3%.

As to `COc1ccc(NC(=S)Nc2cccc(S(=O)(=O)N3CCCCC3)c2)cc1`, the inhibition was 1.3%.

Turning to `COc1cc(CNc2ccc(N3CCN(C(C)=O)CC3)cc2)ccc1OCc1ccccc1`, the inhibition is 20%.

On to `C=CCNc1nc2c(c(=O)[nH]c(=O)n2C)n1CCCCC`, for which the inhibition is 2.9%.

As to `Cc1ccc(CNC(=O)Cc2csc(Nc3nc(=S)[nH]c4ccccc34)n2)cc1`, the inhibition is -1.8%.

On to `CC(C)(C)c1ccc(C(=O)CSc2n[nH]c(=O)[nH]c2=O)cc1`, for which the inhibition is -4.4%.

For `c1ccc(-c2ccccc2-n2cnnn2)cc1`, the inhibition was -7.6%.

Consider `O=C(NCc1ccccc1)c1cnc(-c2ccccn2)nc1C(F)(F)F`, for which the inhibition was -3.7%.

For `O=[N+]([O-])c1cccnc1NCc1cccs1`, the inhibition is -2.4%.

In the case of `CCN(CC)c1ccc2ccc(=O)oc2c1`, the inhibition is 2.1%.

For `Cc1cccc(-n2ccnc2SCC(=O)N2CCCc3ccccc32)c1C`, the inhibition is 5.4%.

As for `CCOc1cc(S(=O)(=O)N2CCCC2)ccc1Cl`, the inhibition was -1.7%.

In the case of `NC1=NC(=Nc2ccc(Cl)cc2)c2ccccc21`, the inhibition was -3.6%.

On to `O=C(O)c1ccc2c(c1)C(=O)N(c1cccc(-c3nc4ccccc4s3)c1)C2=O`, for which the inhibition was 102% (active).

For the molecule `Cc1cn(C2OC(COC(=O)c3ccccc3)C(OC(=O)c3ccccc3)C2OC(=O)c2ccccc2)c(=O)[nH]c1=O` (stereo not drawn), the inhibition was 3.7%.

Regarding `O=C(c1cn[nH]c1)c1cc(F)ccc1O`, the inhibition is 12.2%.

In the case of `C/C(=N\NC(=O)c1ccccc1)c1ccc(C)c([N+](=O)[O-])c1`, the inhibition is 12.4%.

Turning to `CC(C)CCOc1ccc(C(=O)C[N+]2(C)CCOCC2)cc1`, the inhibition is 81.8% (active).

For the molecule `COC(=O)c1ccc2c(c1)C(C)(C)C(/C=C/c1ccc(OC)c(OC)c1OC)=[N+]2C`, the inhibition was 91.8% (active).

Regarding `CCCCS(=O)(=O)Nc1ccc2cn[nH]c2c1`, the inhibition was 10%.

With `Nn1cnnc1N/N=C\c1ccc(-c2ccccc2[N+](=O)[O-])o1`, the inhibition was 82.5% (active).

`CCn1c(COc2c(C)cccc2C)nnc1SCC(=O)N1CCN(c2ccccc2)CC1`: the inhibition is 8.2%.

Regarding `COC(=O)c1ccc(C(=O)OC)c(-n2c(=O)c3ccccc3c3ccccc3c2=O)c1`, the inhibition was 80.2% (active).
